The campaign covered roughly 220,000 compounds. About 910 (0.41%) were called active.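 Rule for the calls: active = primary inhibition above the hit cutoff, then over 50% inhibition at one or more dose response concentrations (cut at about 23% in these data, passing the limit was not always enough); inconclusive = conflicting primary data, or primary hits not chosen for dose response; inactive = low primary inhibition, or under 50% at every dose.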 This excerpt belongs to a sample that is enriched for actives. Entries with a potency or affinity are not part of this list.

In this assay the target is Aminopeptidase N (Plasmodium falciparum (isolate 3D7)) (UniProt O96935). The assay can be described thus: P. falciparum M1AAP inhibitors, biochemical, fluorogenic H-Leu-NHMec substrate, 1536-well (AID 1445).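 Note: plate controls were DMSO full reaction for no effect and no enzyme background for full effect.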 Particulars: recombinant M1AAP, H-Leu-NHMec fluorogenic kinetic assay; at 30 µM, active compounds read high unless noted.
Sequence of Aminopeptidase N (Plasmodium falciparum (isolate 3D7)) (O96935 whole entry, looked up): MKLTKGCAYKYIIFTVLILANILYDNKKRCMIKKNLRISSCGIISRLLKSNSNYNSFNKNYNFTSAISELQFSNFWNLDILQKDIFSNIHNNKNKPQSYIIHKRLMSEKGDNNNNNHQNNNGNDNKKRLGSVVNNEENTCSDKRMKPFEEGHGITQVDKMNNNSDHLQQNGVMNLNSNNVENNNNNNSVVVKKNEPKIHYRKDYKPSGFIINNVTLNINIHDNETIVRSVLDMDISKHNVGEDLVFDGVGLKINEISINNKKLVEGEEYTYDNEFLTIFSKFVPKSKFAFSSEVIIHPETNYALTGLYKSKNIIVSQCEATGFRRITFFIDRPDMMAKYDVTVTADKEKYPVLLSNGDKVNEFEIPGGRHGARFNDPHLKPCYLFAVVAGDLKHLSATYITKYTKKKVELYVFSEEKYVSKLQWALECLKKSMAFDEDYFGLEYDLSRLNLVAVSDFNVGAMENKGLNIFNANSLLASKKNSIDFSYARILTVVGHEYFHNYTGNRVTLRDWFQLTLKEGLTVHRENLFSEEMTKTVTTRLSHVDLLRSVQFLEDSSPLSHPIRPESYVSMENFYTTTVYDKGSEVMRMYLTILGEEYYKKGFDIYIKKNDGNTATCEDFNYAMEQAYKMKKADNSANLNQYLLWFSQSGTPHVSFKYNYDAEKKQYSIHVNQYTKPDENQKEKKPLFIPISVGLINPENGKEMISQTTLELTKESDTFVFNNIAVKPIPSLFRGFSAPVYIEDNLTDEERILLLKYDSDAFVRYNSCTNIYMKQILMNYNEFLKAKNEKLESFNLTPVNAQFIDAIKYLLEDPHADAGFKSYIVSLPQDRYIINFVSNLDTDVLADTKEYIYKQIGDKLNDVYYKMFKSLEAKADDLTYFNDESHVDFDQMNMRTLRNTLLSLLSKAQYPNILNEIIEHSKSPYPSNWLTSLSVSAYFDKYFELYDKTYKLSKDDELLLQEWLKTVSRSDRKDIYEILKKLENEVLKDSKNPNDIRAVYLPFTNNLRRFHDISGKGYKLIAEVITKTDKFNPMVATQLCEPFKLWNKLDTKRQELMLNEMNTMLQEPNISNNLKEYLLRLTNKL
Take `C1CCN(c2nc3nonc3nc2NCC2CCOCC2)CC1`: the inhibition is 7.54% (inactive).

`O=C(COC(=O)Cc1ccc(S(=O)(=O)N2CCOCC2)s1)NCCc1ccccc1`: the inhibition is 5.27% (inactive).

On to `C#CCOCCOCCOCCNc1nc(N2CCOCC2)nc(N2CCN(C(=O)[C@H]([C@@H](C)CC)n3cc(CCCCN)nn3)CC2)n1`, for which the inhibition is 0.08% (inactive).

On to `OCCN1CCN(CCOc2ccccc2-c2ccccc2)CC1`, for which the inhibition was -1.14% (inactive).

Consider `COc1ccccc1/C=N/NC(=O)c1cccc(NC(=O)c2ccccc2Cl)c1`, for which the inhibition was 6.04% (inactive).

With `CC1(C)OC2OC(C(=O)N/N=C/c3ccccc3F)C3OC(C)(C)OC3C2O1` (stereo not drawn), the inhibition was -0.42% (inactive).

In the case of `O=[N+]([O-])c1ccc(O)c(NC(=S)Nc2ccccc2)c1`, the inhibition was -0.91% (inactive).

On to `O=[N+]([O-])c1cccc(S(=O)(=O)Nc2nc3ccccc3nc2Nc2cccc(S(=O)(=O)N3CCCCC3)c2)c1`, for which the inhibition was 9.64% (inactive).

Take `CC(Oc1cc(F)ccc1[N+](=O)[O-])C(=O)N(C)CC(=O)Nc1ccccc1C(F)(F)F` (stereo not drawn): the inhibition is 7.16% (inactive).

Consider `O=C1Nc2ccccc2C1=Nc1ccc(S(=O)(=O)Nc2nccs2)cc1`, for which the inhibition is 9.76% (inactive).

As to `Cc1nc(SCC(=O)O)c2oc3ccccc3c2n1`, the inhibition was 3.31% (inactive).

As for `CSc1nnc(-c2cc3c(s2)-c2ccccc2CC3)o1`, the inhibition was 18.2% (inactive).

On to `COc1ccc(-c2cn3cccnc3n2)cc1NC(=O)c1ccc(Br)o1`, for which the inhibition was 11.3% (inactive).

Consider `Cc1cn(-c2ccccc2)c(C)c1/C=N\Nc1nc(N2CCOCC2)nc(N2CCOCC2)n1`, for which the inhibition is 4.34% (inactive).

For `O=C1CNC(=O)/C1=C\N1CCN(C(c2ccccc2)c2ccccc2)CC1`, the inhibition is 10.1% (inactive).

Take `CCOC(=O)CSCc1nc(-c2ccc(Cl)cc2)oc1C`: the inhibition was -0.93% (inactive).

`COc1ccc(Cn2nnc3c(=O)[nH]c(C(=O)NCCc4ccc(F)cc4)nc32)cc1OC`: the inhibition is 24.5% (active).

Consider `COc1cccc(OC)c1C(=O)N1CCN(c2c(Cc3ccccc3)c(C)nc3ncnn23)CC1`, for which the inhibition is 7.55% (inactive).

Take `Cc1ccc(S(=O)(=O)N(C)C)cc1NC(=O)Nc1ccccc1`: the inhibition was 3.2% (inactive).

In the case of `Cc1c(NC(=O)c2ccc3c(c2)C(=O)N(Cc2ccco2)C3=O)cccc1C(=O)O`, the inhibition was 3.77% (inactive).

Take `CCOC(=O)CSc1nc(C)c2cccc(C)c2n1`: the inhibition is 0.76% (inactive).

Regarding `CSc1n[nH]c(NC(C)=O)n1`, the inhibition was 2.22% (inactive).

Regarding `Fc1ccc(-c2nc3c(Cl)cc(C(F)(F)F)cn3c2Cl)cc1`, the inhibition was -1.92% (inactive).

In the case of `CC(C)(C)c1ccc(C(=O)/C=C2\NC(=O)CS2)cc1`, the inhibition is 7.72% (inactive).

`CC(=O)N(C(C)=O)N1C(=O)/C(=C/c2ccc(Cl)cc2)SC1=S`: the inhibition is 29.5% (inactive).

In the case of `COCCNC(=O)COc1ncnc2ccc(Br)cc12`, the inhibition was 0.71% (inactive).

Take `Cc1cccc(N2CCN(Cc3cnc(Cl)s3)CC2C)c1` (stereo not drawn): the inhibition was 3.39% (inactive).

With `Cc1cc2cc(CN(Cc3ccco3)S(=O)(=O)c3c(C)ccc4nsnc34)c(=O)[nH]c2cc1C`, the inhibition is 12.1% (inactive).

On to `CCOC(=O)CCCCC(=O)c1[nH]c(=O)[nH]c1CSc1nc2ccccc2[nH]1`, for which the inhibition is 8.8% (inactive).

Regarding `CCc1nc(NCCN)c(C#N)c2c1CSC(C)(C)C2`, the inhibition is -0.7% (inactive).

With `CCCCC1(C)OC(=O)C(=Cc2ccc(-c3ccc(Cl)c(C(=O)O)c3)o2)C(=O)O1` (stereo not drawn), the inhibition is 9.08% (inactive).

On to `CC1CC(NC(=O)C2(C)CC2(Cl)Cl)CC(C)(C)C1` (stereo not drawn), for which the inhibition is 1.77% (inactive).

For the compound `CCOc1cc(/C=C2\SC(=O)N(CC(=O)Nc3ccccc3F)C2=O)cc([N+](=O)[O-])c1O`, the inhibition is 13.2% (inactive).

For the compound `CCSc1nnc2c(n1)OC1(CCCC1)Nc1ccccc1-2`, the inhibition is 12.5% (inactive).

For the compound `CCCCCCCCCc1nc2sc3c(c2c(=O)n1NC(=O)c1ccc([N+](=O)[O-])cc1)CC(C)(C)OC3`, the inhibition was 3.87% (inactive).

For the compound `COc1ccc(/C=C/C(=O)NC(=S)Nc2ccc(N3CCN(C(C)=O)CC3)cc2)cc1`, the inhibition is 6.43% (inactive).

As for `Cn1cc(CNC(=O)C2c3ccccc3Oc3ccccc32)cn1`, the inhibition is 13.7% (inactive).

In the case of `C=CCn1c(COc2ccccc2)nnc1SCC(=O)O`, the inhibition was 0.9% (inactive).

Turning to `Cn1c(=O)c(C(=O)COc2ccc(F)cc2Cl)c(N)n(Cc2ccccc2)c1=O`, the inhibition is 6.9% (inactive).

Take `O=C(CSCc1ccccc1)N1CCN(c2cccc(C(F)(F)F)c2)CC1`: the inhibition is 6.51% (inactive).

Take `CCN1C(=S)SC(=O)C1=C1C=C(C)OC(C)=C1`: the inhibition was 0.47% (inactive).

For `COC(=O)c1cn(-c2ccccc2)c(=O)c2ccccc12`, the inhibition is 0.56% (inactive).

Turning to `COc1ccc([N+](=O)[O-])cc1/C=N/NC(=O)/C(=C\c1cccs1)NC(=O)c1ccccc1`, the inhibition is 4.13% (inactive).

With `Clc1ccc(N2N=C(c3cccs3)CC2c2ccco2)cc1` (stereo not drawn), the inhibition is 4.39% (inactive).

Take `CCCCCCC(=O)N/N=C(\C)Cc1ccccc1`: the inhibition is -0.14% (inactive).

With `O=c1nc(N2CCCC2)nc(Nc2ccccc2)[nH]1`, the inhibition was 9.86% (inactive).

In the case of `O=C1CCC(C(=O)OCc2ccccc2)N1` (stereo not drawn), the inhibition was 2.24% (inactive).

Regarding `Cn1c(-c2ccc[nH]c2=O)nc2cc(Cl)ccc21`, the inhibition was 3.43% (inactive).

On to `COc1cc(NC(=O)c2ccc([N+](=O)[O-])o2)ccc1NC(=O)c1cccs1`, for which the inhibition is 4.73% (inactive).

Turning to `O=C(CNC(=O)c1ccc(F)cc1)Nc1ccccc1C(F)(F)F`, the inhibition is -1.13% (inactive).

Take `O=[N+]([O-])c1ccc(-c2ccc(/C=N/O)o2)cc1`: the inhibition is 2.25% (inactive).

Turning to `Cc1c(C(=O)NCC(C)C)sc2nc(-c3ccc(F)cc3)cn12`, the inhibition was -1.14% (inactive).

As to `COc1ccc(N2CCN(c3ccc(N4C(=O)CC(C)C4=O)cc3[N+](=O)[O-])CC2)cc1` (stereo not drawn), the inhibition was -8.33% (inactive).

`Cc1cccc(NC(=O)CN2C(=O)S/C(=C\c3ccc(O)c([N+](=O)[O-])c3)C2=O)c1`: the inhibition was 22.4% (inactive).

For `COc1ccc(-c2csc(NC(=O)c3cccs3)c2C(=O)O)cc1OC`, the inhibition is 19.5% (inactive).

`O=S(=O)(Nc1nccs1)c1ccc(Cl)cc1`: the inhibition is -5.71% (inactive).

As to `C=CCn1c(=N)c(C(=O)NCCCOC)cc2c(=O)n3cc(C)ccc3nc21`, the inhibition was 4.34% (inactive).

In the case of `O=C(NCc1cccs1)C1CCN(S(=O)(=O)c2cccc3cccnc23)CC1`, the inhibition was 45.9% (active).

In general, inhibition refers to the drop in the measured response relative to a control, in per cent.

Source of the values: PubChem BioAssay AID1445 (SRMLSC, 2008).
